High-throughput results from PubChem BioAssay.
eIF4E-4G inh: inhibitors of eIF4E and eIF4G interaction in translation initiation; inhibition, % at 21.7 µM; TR-FRET eIF4E-eIF4GI(517-606) binding, 2 h; P63073+Q04637; hit rate 0.37% among 220,000;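 active = inhibition above about 30%, limit read from the data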
Target sequence (P63073 whole entry, looked up): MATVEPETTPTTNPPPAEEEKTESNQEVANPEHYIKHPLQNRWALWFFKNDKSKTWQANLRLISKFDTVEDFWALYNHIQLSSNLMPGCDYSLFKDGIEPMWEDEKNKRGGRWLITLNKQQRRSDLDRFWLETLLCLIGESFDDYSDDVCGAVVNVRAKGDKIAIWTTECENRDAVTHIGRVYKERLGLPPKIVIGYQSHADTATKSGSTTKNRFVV
Target sequence (Q04637 whole entry, looked up): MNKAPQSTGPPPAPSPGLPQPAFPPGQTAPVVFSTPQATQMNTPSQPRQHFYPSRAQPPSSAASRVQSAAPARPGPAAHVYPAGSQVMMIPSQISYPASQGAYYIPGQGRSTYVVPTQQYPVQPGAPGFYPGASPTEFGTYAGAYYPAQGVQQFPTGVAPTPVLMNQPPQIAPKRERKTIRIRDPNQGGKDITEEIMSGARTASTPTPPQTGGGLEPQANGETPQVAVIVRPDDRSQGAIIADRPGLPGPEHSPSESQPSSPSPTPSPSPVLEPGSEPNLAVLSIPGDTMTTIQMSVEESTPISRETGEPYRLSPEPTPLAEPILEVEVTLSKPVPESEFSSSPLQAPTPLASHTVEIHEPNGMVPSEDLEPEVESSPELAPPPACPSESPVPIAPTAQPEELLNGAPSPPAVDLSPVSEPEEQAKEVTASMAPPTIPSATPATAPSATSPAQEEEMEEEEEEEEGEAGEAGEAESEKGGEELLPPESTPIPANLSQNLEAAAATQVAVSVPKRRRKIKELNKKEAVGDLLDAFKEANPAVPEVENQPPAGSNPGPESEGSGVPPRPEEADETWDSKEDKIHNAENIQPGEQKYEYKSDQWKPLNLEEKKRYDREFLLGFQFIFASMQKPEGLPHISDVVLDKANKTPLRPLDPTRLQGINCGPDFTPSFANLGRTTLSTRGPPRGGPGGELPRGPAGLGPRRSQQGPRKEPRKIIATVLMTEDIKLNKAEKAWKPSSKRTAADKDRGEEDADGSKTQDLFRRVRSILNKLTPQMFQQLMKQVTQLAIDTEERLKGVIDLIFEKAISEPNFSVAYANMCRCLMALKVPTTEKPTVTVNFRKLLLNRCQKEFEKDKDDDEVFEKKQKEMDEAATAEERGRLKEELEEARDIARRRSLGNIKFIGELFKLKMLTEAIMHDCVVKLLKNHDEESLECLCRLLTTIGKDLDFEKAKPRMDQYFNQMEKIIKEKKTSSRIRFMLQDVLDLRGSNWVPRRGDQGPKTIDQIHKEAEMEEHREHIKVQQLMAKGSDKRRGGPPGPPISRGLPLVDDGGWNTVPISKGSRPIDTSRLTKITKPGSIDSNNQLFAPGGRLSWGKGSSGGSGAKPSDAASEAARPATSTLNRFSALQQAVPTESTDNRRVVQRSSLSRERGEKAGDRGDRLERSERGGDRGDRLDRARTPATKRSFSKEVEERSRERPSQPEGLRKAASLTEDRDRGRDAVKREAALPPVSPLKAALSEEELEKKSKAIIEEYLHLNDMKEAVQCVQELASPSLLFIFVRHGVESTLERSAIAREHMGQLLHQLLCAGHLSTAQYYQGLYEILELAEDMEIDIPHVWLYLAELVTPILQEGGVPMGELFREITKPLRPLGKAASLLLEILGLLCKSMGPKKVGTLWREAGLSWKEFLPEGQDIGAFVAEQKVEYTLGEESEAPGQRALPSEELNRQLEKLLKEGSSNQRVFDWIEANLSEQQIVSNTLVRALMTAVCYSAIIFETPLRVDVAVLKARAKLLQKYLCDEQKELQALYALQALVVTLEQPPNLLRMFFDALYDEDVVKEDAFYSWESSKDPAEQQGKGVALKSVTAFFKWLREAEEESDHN
Bim-Mcl-1: inhibitors of Bim-Mcl-1 interaction, human | Q07820 | Bead-based flow cytometry, Bim peptide-Mcl-1 binding | inhibition, % at 10 µM | hit rate 0.1% among 190,000 | AID 1009; in the data active = inhibition above about 40%
Mcl1 Noxa PPI: disrupts binding of human Mcl-1 to Noxa peptide; Q07820; TR-FRET Mcl-1/Noxa peptide binding, 2 h; inhibition, % at 21.7 µM; hit rate 1.5% among 220,000;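 active = compounds that cut the protein-peptide binding signal by more than 50% relative to plate controls in a single-dose test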;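 note: His-tagged Mcl-1 with rhodamine Noxa BH3 peptide and terbium anti-His antibody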
MCL1 BIM primary: disrupts human MCL1 binding to BIM-BH3 peptide; inhibition, % at 10.9 µM; Q07820; hit rate 0.68% among 320,000; GST-MCL1 / FITC-Bim-BH3 fluorescence polarization;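 active = inhibition above the mean inhibition of all tested compounds plus 3 SD, set per campaign, cut at about 40% in these data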;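 note: higher means more loss of mP so more displacement of Bim peptide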
Mcl1-Bid inh: Mcl-1/Bid interaction inhibition; Q07820; TR-FRET Mcl-1/Bid-Dy647 peptide binding, 1536-well; inhibition, % at 21.7 µM; hit rate 0.97% among 220,000; AID 1021;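 active = compounds that cut the binding signal by more than half at the single screening dose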;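 note: His-tagged Mcl-1 with europium anti-His antibody binding Bid BH3 peptide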
14-3-3 Bad inh: disrupts binding of bovine 14-3-3 zeta to phospho-Bad peptide; hit rate 0.71% among 220,000; inhibition, % at 21.7 µM; TR-FRET 14-3-3zeta/Dy647-pBad peptide displacement, 1 h; P63103;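 active = inhibition above about 70%, limit read from the data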
Numbers stand for hits; [ ] = dose if it differs, or a comment. Compounds with a hit are over-represented: about 2.6% of the library has one in this group of screens.

`CCOC(=O)c1cc(-c2ccccc2)sc1NC(=O)CC(C)C` gave eIF4E-4G inh inactive, Bim-Mcl-1 inactive, Mcl1 Noxa PPI inactive, MCL1 BIM primary inactive, Mcl1-Bid inh inactive and 14-3-3 Bad inh 74.
`Clc1ccccc1CN1CCSCC1` gave MCL1 BIM primary inactive.
Screening CCOc1ccc(N2CC(O)=C(c3nc4ccccc4c(=O)[nH]3)C2=N)cc1 returned eIF4E-4G inh inactive, Bim-Mcl-1 inactive, Mcl1 Noxa PPI inactive, MCL1 BIM primary inactive, Mcl1-Bid inh 57 and 14-3-3 Bad inh inactive.
For CCc1cc2c(=O)n3c(nc2s1)-c1[nH]c2ccc(OC)cc2c1CC3 the results were eIF4E-4G inh inactive, Bim-Mcl-1 inactive, Mcl1 Noxa PPI inactive, MCL1 BIM primary inactive, Mcl1-Bid inh inactive and 14-3-3 Bad inh inactive.
`C#CCOCCOCCOCCNc1nc(N2CCN(C(=O)[C@H]([C@@H](C)CC)n3cc([C@@H](N)CC(C)C)nn3)CC2)nc(N2CCN(C(=O)[C@H](Cc3ccc(O)cc3)n3cc([C@@H](N)CC(C)C)nn3)CC2)n1` gave eIF4E-4G inh inactive, Bim-Mcl-1 inactive, Mcl1 Noxa PPI inactive, MCL1 BIM primary inactive, Mcl1-Bid inh 60.2 and 14-3-3 Bad inh inactive.
For O=C(O)c1ccc(NS(=O)(=O)c2ccc3c(c2)C2C=CCC2C(c2ccccc2F)N3)cc1 (configuration not stated) the results were eIF4E-4G inh inactive, Bim-Mcl-1 inactive, Mcl1 Noxa PPI 93, Mcl1-Bid inh inactive and 14-3-3 Bad inh inactive.
Cc1cc(O)c(-c2cc(C(=O)Nc3sc4c(c3C(=O)NCc3ccco3)CCC4)[nH]n2)cc1C was read as eIF4E-4G inh inactive, Mcl1 Noxa PPI 71, MCL1 BIM primary inactive, Mcl1-Bid inh inactive and 14-3-3 Bad inh inactive.
For C=C(C)C(=O)Nc1cccc(C2=NOC3(C2)C[C@@H](C(N)=O)N(C(=O)C2(C)CC2)C3)c1 (some centres not stated) the results were eIF4E-4G inh inactive, Mcl1 Noxa PPI 60.5, MCL1 BIM primary inactive, Mcl1-Bid inh inactive and 14-3-3 Bad inh inactive.
For COc1ccccc1/C=C/C=c1\sc2nc(=O)c(Cc3ccccc3)nn2c1=O the results were eIF4E-4G inh inactive, Mcl1 Noxa PPI 51, MCL1 BIM primary inactive, Mcl1-Bid inh inactive and 14-3-3 Bad inh inactive.
Screening CCOC(=O)C1CCCN(Cc2ccccc2OCC)C1 (configuration not stated) returned eIF4E-4G inh inactive, Bim-Mcl-1 inactive, Mcl1 Noxa PPI inactive, MCL1 BIM primary inactive, Mcl1-Bid inh 98.0 and 14-3-3 Bad inh inactive.
`O=c1[nH][nH]c(=S)n1C1CCCCC1` gave eIF4E-4G inh 43.6, Mcl1 Noxa PPI inactive, MCL1 BIM primary inactive, Mcl1-Bid inh inactive and 14-3-3 Bad inh inactive.
`CC(=O)Nc1ccc(NC(=O)CCc2nc3sc4c(c3c(=O)[nH]2)CCCC4)cc1` gave MCL1 BIM primary inactive.
`COc1ccc(S(=O)(=O)/N=C2/NC(=O)/C(=C\c3cc(OC)c(OC)cc3[N+](=O)[O-])S2)cc1` gave eIF4E-4G inh inactive, Bim-Mcl-1 inactive, Mcl1 Noxa PPI inactive, MCL1 BIM primary inactive, Mcl1-Bid inh inactive and 14-3-3 Bad inh inactive.
`Cc1ccc(-n2[nH]c(C)c(C=Nc3ccc(S(=O)(=O)Nc4nccs4)cc3)c2=O)cc1C` gave eIF4E-4G inh inactive, Bim-Mcl-1 inactive, Mcl1 Noxa PPI 61, MCL1 BIM primary inactive, Mcl1-Bid inh inactive and 14-3-3 Bad inh inactive.
`CCOC(=O)[C@@H]1[C@H]2COc3ccccc3[C@H]2N2C(=O)N(c3ccc(Cl)cc3)C(=O)[C@@]12C` gave MCL1 BIM primary inactive.
Screening O=C1NCCCC2c3c(cc(Br)c(O)c3Br)OC12N1CCOCC1 (configuration not stated) returned eIF4E-4G inh inactive, Bim-Mcl-1 inactive, Mcl1 Noxa PPI 62.2, MCL1 BIM primary inactive, Mcl1-Bid inh inactive and 14-3-3 Bad inh inactive.
COc1ccc(/C=C2\N=C(c3ccc(C)cc3)OC2=O)cc1 was read as MCL1 BIM primary inactive.
`COc1ccc(N2Cc3cccc(C(=O)NC(C)CCc4ccco4)c3C2=O)cc1` (configuration not stated) gave eIF4E-4G inh inactive, Bim-Mcl-1 inactive, Mcl1 Noxa PPI 65, MCL1 BIM primary inactive, Mcl1-Bid inh inactive and 14-3-3 Bad inh inactive.
Screening Cc1ccc(C2NC(=O)NC(O)(C(F)(F)F)C2C(=O)c2cccs2)o1 (configuration not stated) returned eIF4E-4G inh inactive, Bim-Mcl-1 inactive, Mcl1 Noxa PPI inactive, MCL1 BIM primary inactive, Mcl1-Bid inh inactive and 14-3-3 Bad inh inactive.
For NC(=S)n1[nH]c(-c2ccc([N+](=O)[O-])cc2)c(N=Nc2ccc(Cl)cc2)c1=O the results were eIF4E-4G inh inactive, Bim-Mcl-1 inactive, Mcl1 Noxa PPI 73.1, Mcl1-Bid inh 97.8 and 14-3-3 Bad inh 93.2.
For CC(=O)NC12CC3CC(C1)CC(C(=O)N1CCN(c4ncccn4)CC1)(C3)C2 the results were MCL1 BIM primary inactive.
CCn1cc([N+](=O)[O-])c(C(=O)Nc2nc3ccc(OC)cc3s2)n1 was read as eIF4E-4G inh inactive, Bim-Mcl-1 inactive, Mcl1 Noxa PPI inactive, MCL1 BIM primary inactive, Mcl1-Bid inh inactive and 14-3-3 Bad inh inactive.
COc1ccc(C(=S)N2CCNCC2)cc1 was read as eIF4E-4G inh inactive, Bim-Mcl-1 inactive, Mcl1 Noxa PPI inactive, MCL1 BIM primary inactive, Mcl1-Bid inh inactive and 14-3-3 Bad inh inactive.
COc1ccc(NS(=O)(=O)c2ccc(NC(=S)NC(=O)/C=C/c3ccccc3)cc2)nn1 was read as eIF4E-4G inh inactive, Bim-Mcl-1 inactive, Mcl1 Noxa PPI 58.1, MCL1 BIM primary inactive, Mcl1-Bid inh inactive and 14-3-3 Bad inh inactive.
Screening COc1ccc(-n2c(N)c(C(=O)NCc3ccco3)c3nc4ccccc4nc32)cc1 returned eIF4E-4G inh inactive, Bim-Mcl-1 inactive, Mcl1 Noxa PPI 57.9, MCL1 BIM primary inactive, Mcl1-Bid inh inactive and 14-3-3 Bad inh inactive.
Screening COc1cc(NS(=O)(=O)c2ccc(NC(=S)NC(=O)/C=C/c3ccc(F)cc3)cc2)ncn1 returned eIF4E-4G inh inactive, Mcl1 Noxa PPI inactive, MCL1 BIM primary inactive, Mcl1-Bid inh inactive and 14-3-3 Bad inh inactive.
O=C(Cn1nc(C(=O)O)c2ccccc2c1=O)Nc1ccc2c(c1)C(=O)c1ccccc1C2=O was read as eIF4E-4G inh inactive, Mcl1 Noxa PPI 80.1, MCL1 BIM primary inactive, Mcl1-Bid inh 75.4 and 14-3-3 Bad inh 80.3.
CN(c1ccccc1C(=O)N1CCN(c2ccccc2)CC1)S(C)(=O)=O was read as eIF4E-4G inh inactive, Bim-Mcl-1 inactive, Mcl1 Noxa PPI inactive, MCL1 BIM primary inactive, Mcl1-Bid inh inactive and 14-3-3 Bad inh inactive.
`Cc1cccc(C(=O)N2CCC(c3nc(-c4ccc(S(=O)(=O)N5CCOCC5)cc4)no3)CC2)c1` gave Bim-Mcl-1 47.0 and MCL1 BIM primary inactive.
`CC(=O)Nc1ccc(Cl)c(C(N)=O)c1` gave eIF4E-4G inh inactive, Bim-Mcl-1 inactive, Mcl1 Noxa PPI inactive, MCL1 BIM primary inactive, Mcl1-Bid inh inactive and 14-3-3 Bad inh inactive.
For COc1cc(SC)ccc1C(=O)N1CCN(Cc2ccc3c(c2)OCO3)CC1 the results were MCL1 BIM primary inactive.
